Measured values as given in PubChem BioAssay AID1159580 (chemical genetic matrix, 2015).
Hit rate of the full screen: of about 5,500 compounds, about 2,000 (36%) were called active. About 18% were inconclusive and are not listed. No stated cut-off is given here; in the data, active means normalized growth mostly below about 0.91 (no sharp cut-off); inconclusive means no clear call, values can overlap the other calls; inactive means mostly above about 0.92. The list shows a part of the results.

Test: chemical genetic growth profiling, strain panel (AID 1159580);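 further: tested at 20 µM; growth read once vehicle control cultures reached saturation at 30 °C; 1 = growth at the plate median or of vehicle wells; lower values mean less growth of the strain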
Conditions: growth OD

Measured: normalized growth

CON
inactive: S. cerevisiae deletion strains, locus YJR075W, strain HOC1, hits give low values 1.02 | S. cerevisiae deletion strains, locus YKL009W, strain mrt4, hits give low values 0.978 | S. cerevisiae deletion strains, locus YKL068W, hits give low values 0.992 | S. cerevisiae deletion strains, locus YKL085W, strain MDH1 (second series), hits give low values 1.04 | S. cerevisiae deletion strains, locus YKL085W, strain MDH1, hits give low values 1.04 | S. cerevisiae deletion strains, locus YKL160W, strain elf1, hits give low values 1.06 | S. cerevisiae deletion strains, locus YKL190W, strain CNB1, hits give low values 1 | S. cerevisiae deletion strains, locus YKR001C, strain vps1, hits give low values 0.989 | S. cerevisiae deletion strains, locus YKR026C, strain gcn3, hits give low values 0.993 | S. cerevisiae deletion strains, locus YKR091W, strain srl3, hits give low values 0.998 | S. cerevisiae deletion strains, locus YLL001W, strain dnm1, hits give low values 1 | S. cerevisiae deletion strains, locus YLL026W, hits give low values 1.01 | S. cerevisiae deletion strains, locus YLL041C, strain sdh2, hits give low values 0.988 | S. cerevisiae deletion strains, locus YLR027C, strain aat2, hits give low values 1.01 | S. cerevisiae deletion strains, locus YLR039C, strain RIC1, hits give low values 1.01 | S. cerevisiae deletion strains, locus YLR058C, strain SHM2, hits give low values 1.01 | S. cerevisiae deletion strains, locus YLR102C, strain apc9, hits give low values 0.989 | S. cerevisiae deletion strains, locus YLR113W, strain HOG1, hits give low values 0.988 | S. cerevisiae deletion strains, locus YLR221C, strain rsa3, hits give low values 0.984 | S. cerevisiae deletion strains, locus YLR258W, strain gsy2, hits give low values 1.01 | S. cerevisiae deletion strains, locus YLR262C, strain YPT6 (second series), hits give low values 0.999 | S. cerevisiae deletion strains, locus YLR262C, strain YPT6, hits give low values 1.01 | S. cerevisiae deletion strains, locus YLR268W, strain sec22, hits give low values 0.995 | S. cerevisiae deletion strains, locus YLR320W, strain mms22, hits give low values 1.02 | S. cerevisiae deletion strains, locus YLR330W, strain CHS5, hits give low values 1.01 | S. cerevisiae deletion strains, locus YLR342W, strain FKS1 (second series), hits give low values 0.999 | S. cerevisiae deletion strains, locus YLR342W, strain FKS1, hits give low values 1.01 | S. cerevisiae deletion strains, locus YLR357W, strain rsc2, hits give low values 0.97 | S. cerevisiae deletion strains, locus YLR370C, strain arc18, hits give low values 1.04 | S. cerevisiae deletion strains, locus YLR371W, strain rom2, hits give low values 0.99 | S. cerevisiae deletion strains, locus YLR384C, strain iki3, hits give low values 1.01 | S. cerevisiae deletion strains, locus YLR418C, strain cdc73, hits give low values 1.03 | S. cerevisiae deletion strains, locus YML016C, strain PPZ1, hits give low values 1 | S. cerevisiae deletion strains, locus YML032C, strain rad52, hits give low values 1.01 | S. cerevisiae deletion strains, locus YML120C, strain ndi1, hits give low values 1 | S. cerevisiae deletion strains, locus YML124C, strain tub3, hits give low values 0.987 | S. cerevisiae deletion strains, locus YMR058W, strain fet3, hits give low values 0.998 | S. cerevisiae deletion strains, locus YMR078C, strain ctf18, hits give low values 0.99 | S. cerevisiae deletion strains, locus YMR125W, strain sto1, hits give low values 0.987 | S. cerevisiae deletion strains, locus YMR129W, hits give low values 1.02 | S. cerevisiae deletion strains, locus YMR205C, strain PFK2, hits give low values 1 | S. cerevisiae deletion strains, locus YMR223W, strain ubp8, hits give low values 0.993 | S. cerevisiae deletion strains, locus YMR231W, strain pep5, hits give low values 0.996 | S. cerevisiae deletion strains, locus YMR263W, strain SAP30, hits give low values 1 | S. cerevisiae deletion strains, locus YMR307W, strain GAS1, hits give low values 1.09 | S. cerevisiae deletion strains, locus YNL067W, strain RPL9B, hits give low values 1.03 | S. cerevisiae deletion strains, locus YNL071W, strain lat1, hits give low values 0.985 | S. cerevisiae deletion strains, locus YNL153C, strain GIM3, hits give low values 1.04 | S. cerevisiae deletion strains, locus YNL183C, strain NPR1, hits give low values 0.927 | S. cerevisiae deletion strains, locus YNL209W, strain ssb2, hits give low values 1.01 | S. cerevisiae deletion strains, locus YNL233W, strain BNI4, hits give low values 1.04 | S. cerevisiae deletion strains, locus YNL248C, strain rpa49, hits give low values 1.02 | S. cerevisiae deletion strains, locus YNL250W, strain rad50, hits give low values 0.99 | S. cerevisiae deletion strains, locus YNL271C, strain bni1, hits give low values 0.986 | S. cerevisiae deletion strains, locus YNL298W, strain CLA4, hits give low values 0.981 | S. cerevisiae deletion strains, locus YNL307C, strain MCK1, hits give low values 0.993 | S. cerevisiae deletion strains, locus YNL322C, strain KRE1 (second series), hits give low values 1.01 | S. cerevisiae deletion strains, locus YNR049C, strain mso1, hits give low values 1 | S. cerevisiae deletion strains, locus YNR052C, strain pop2, hits give low values 0.978 | S. cerevisiae deletion strains, locus YOL006C, strain TOP1, hits give low values 1.08 | S. cerevisiae deletion strains, locus YOL012C, strain htz1 1.2 | S. cerevisiae deletion strains, locus YOL147C, strain pex11, hits give low values 0.998 | S. cerevisiae deletion strains, locus YOR001W, strain rrp6, hits give low values 0.968 | S. cerevisiae deletion strains, locus YOR061W, strain CKA2, hits give low values 1 | S. cerevisiae deletion strains, locus YOR069W, strain VPS5, hits give low values 0.993 | S. cerevisiae deletion strains, locus YOR070C, strain gyp1, hits give low values 1.02 | S. cerevisiae deletion strains, locus YOR080W, strain dia2, hits give low values 0.996 | S. cerevisiae deletion strains, locus YOR083W, strain WHI5, hits give low values 1.03 | S. cerevisiae deletion strains, locus YOR106W, strain vam3, hits give low values 1.02 | S. cerevisiae deletion strains, locus YOR136W, strain idh2, hits give low values 0.98 | S. cerevisiae deletion strains, locus YOR144C, strain elg1, hits give low values 0.995 | S. cerevisiae deletion strains, locus YOR184W, strain ser1, hits give low values 0.958 | S. cerevisiae deletion strains, locus YOR231W, strain MKK1, hits give low values 1.04 | S. cerevisiae deletion strains, locus YOR265W, strain rbl2, hits give low values 1.01 | S. cerevisiae deletion strains, locus YOR270C, strain vph1, hits give low values 1.04 | S. cerevisiae deletion strains, locus YOR290C, strain snf2, hits give low values 1.07 | S. cerevisiae deletion strains, locus YOR316C, strain cot1, hits give low values 0.983 | S. cerevisiae deletion strains, locus YPL051W, strain arl3, hits give low values 1.04 | S. cerevisiae deletion strains, locus YPL055C, strain LGE1, hits give low values 1.09 | S. cerevisiae deletion strains, locus YPL078C, strain atp4, hits give low values 1.04 | S. cerevisiae deletion strains, locus YPL106C, strain sse1, hits give low values 1.01 | S. cerevisiae deletion strains, locus YPL240C, strain hsp82, hits give low values 1 | S. cerevisiae deletion strains, locus YPL256C, strain CLN2, hits give low values 0.993 | S. cerevisiae deletion strains, locus YPR119W, strain clb2, hits give low values 0.99 | S. cerevisiae deletion strains, locus YPR141C, strain kar3, hits give low values 0.989 | S. cerevisiae deletion strains, locus YPR163C, strain tif3, hits give low values 0.991 | S. cerevisiae deletion strains, locus YPR167C, strain met16, hits give low values 0.984 | S. cerevisiae deletion strains, strain wtn01, hits give low values 0.978 | S. cerevisiae strains, strain wild type, hits give low values 0.997
